Screening data from PubChem BioAssay.
An excerpt weighted towards active compounds, which were near 9.4% of everything screened.
ELG1 genotoxic: genotoxicity induction in ELG1-luciferase HEK293T cells; HEK293T ELG1-luciferase reporter, luminescence, 16 h; Potency, µM (highest dose often 46 µM), for the others: at the top dose activity change, positive = activation, usual class: activators; 330,000 tested, 1.3% active; note: % of control where 0% means no effect; nearly all actives have a fitted effect of over 60% in size
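DMSO vehicle served as control against compound-treated ELG1-luciferase HEK293T cells; exposure lasted 16 hr at 37 °C and 5% CO2, followed by ONE-Glo luminescence detection after 30 min.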
NPC1 prom act: NPC1 promoter activation | Huh7 NPC1 promoter luciferase reporter, 24 h | Potency, µM (top dose mostly 9.22 µM), for the others: top-dose activation, hits mostly activators | 320,000 tested, 2.4% active | AID 485313; note: % of control where 0% means no effect; nearly all actives have a fitted effect of over 60% in size
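Luminescence from an NPC1 promoter-driven luciferase reporter in stably transfected Huh7 cells was measured after 24 h compound treatment at 37 °C, followed by 10 min ambient incubation with luciferase detection reagent.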
FLuc modulator: inhibits or activates purified firefly luciferase, miR-21 counter-screen; P08659; Potency, µM (highest dose often 57.5 µM), without a hit: at the highest dose activity change, negative = inhibition, most hits filed as inhibitors; 360,000 tested, 6.9% active; purified FLuc, Km substrates, luminescence inhibition; AID 588342;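 note: plate controls were vehicle for no effect and reference inhibitor for full effect; nearly all actives have a fitted effect of over 55% in size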
Target sequence (P08659 whole entry, looked up): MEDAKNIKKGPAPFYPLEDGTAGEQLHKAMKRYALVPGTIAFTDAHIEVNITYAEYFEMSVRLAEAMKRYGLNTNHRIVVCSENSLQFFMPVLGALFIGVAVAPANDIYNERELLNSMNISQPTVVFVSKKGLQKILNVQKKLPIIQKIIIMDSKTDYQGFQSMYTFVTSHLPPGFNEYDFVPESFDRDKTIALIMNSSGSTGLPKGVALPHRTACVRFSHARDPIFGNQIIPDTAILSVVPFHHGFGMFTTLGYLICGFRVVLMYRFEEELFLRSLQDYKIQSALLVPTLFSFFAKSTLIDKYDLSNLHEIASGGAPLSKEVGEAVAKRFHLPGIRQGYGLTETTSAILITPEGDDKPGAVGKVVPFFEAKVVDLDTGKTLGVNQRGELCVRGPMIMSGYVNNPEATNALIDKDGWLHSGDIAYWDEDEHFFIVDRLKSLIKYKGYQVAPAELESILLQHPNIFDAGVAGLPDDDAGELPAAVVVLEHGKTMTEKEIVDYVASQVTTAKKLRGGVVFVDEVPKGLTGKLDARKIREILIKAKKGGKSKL
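Biochemical qHTS of compounds, final roughly 60 µM downward over six points, against 10 nM purified firefly luciferase using Km concentrations of substrates (10 uM D-luciferin, 10 uM ATP) in Tris acetate pH 7.5 buffer; luminescence output.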
Rab9 promoter act: Rab9 promoter activation. Huh7 Rab9 promoter-luciferase reporter, luminescence, 24 h. Potency, µM (series often up to 9.22 µM), for the others: at the highest dose activation, negative = inhibition, usual class: activators. AID 485297. 320,000 tested, 2.8% active; note: % of control where 0% means no effect; nearly all actives have a fitted effect of over 60% in size
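Huh7 reporter line, Rab9 promoter upstream of luciferase. Compound exposure 24 h at 37 °C in reduced-serum medium with 10% FBS. Read-out: luminescence.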
SMN2 splice enh: SMN2 splice variant enhancement; HEK293 SMN2-luciferase splicing reporter, luminescence, 30-36 h; Potency, µM (highest dose often 46.1 µM), inactives show top-dose activity change, positive = activation, usual class: activators; 210,000 tested, 2.8% active; AID 1458; note: % of control where 0% means no effect; nearly all actives have a fitted effect of over 55% in size
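qHTS luciferase splicing reporter: luminescence rises when SMN2 exon 7 is included in transfected HEK293 cells. Compound exposure lasted 30-36 h at 37C, with 4.5 mM final sodium butyrate as control, followed by a ONE-Glo read.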
ELG1 repair inh: inhibitors of ELG1-dependent DNA repair in HEK293T cells; HEK293T ELG1-luciferase reporter, luminescence, 16 h; DNA damage induced by 5-fluorouridine; Potency, µM (doses to about 46.1 µM), inactives show at the top dose activity change, negative = inhibition, most hits filed as inhibitors; 330,000 tested, 2.3% active; note: % is set by controls: 0 for no effect and ±100 for the full control effect; nearly all actives have a fitted effect of over 55% in size
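5-Fluorouridine DNA damage + compound/DMSO, 2,000 cells/well, 16 h, 37 °C/5% CO2. ONE-Glo, 30 min RT, luminescence. Readout = decrease in reporter signal.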
An asterisk follows results filed as active; [ ] = another dose, or the depositor's remark. Calls come from the whole dose curve; as a rule, active = well fitted curve in the direction sought with a large enough effect; inconclusive = small, poorly fitted or top-dose-only effect, or another doubt; inactive = no such curve, though single readings can be large; an effect the other way counts as inactive or inconclusive. Potency is the fitted concentration of half-maximal effect.

Results for Cc1ccc(C(C)C)c(OCC(=O)Nc2ccc(S(=O)(=O)Nc3onc(C)c3C)cc2)c1 ?
FLuc modulator: inconclusive; SMN2 splice enh: -9.7%

How did Cc1cc2n(n1)CCC(=O)N2Cc1ccc(C(=O)Nc2cccc(C(F)(F)F)c2)cc1 do in these assays?
FLuc modulator: -15.5%

Results for CSc1ccc(/C=N/NC(=O)c2ccc(C)c(C)c2)cc1 ?
ELG1 genotoxic: 5.8%; NPC1 prom act: 2.0%; FLuc modulator: 19µM*; Rab9 promoter act: -1.1%; SMN2 splice enh: 11.2%; ELG1 repair inh: -0.6%

What do the screens show for `O=C(/C=C/c1ccco1)Nc1cccc2cccnc12`?
ELG1 genotoxic: inconclusive; NPC1 prom act: 25.6%; FLuc modulator: 15.1µM*; Rab9 promoter act: 25.8%; SMN2 splice enh: inconclusive; ELG1 repair inh: inconclusive

How did COc1ccc2oc(C(=O)NN3C(C)CCCC3C)c(C)c2c1 (stereo not given) do in these assays?
ELG1 genotoxic: 0.7%; NPC1 prom act: -7.1%; FLuc modulator: -1.9%; Rab9 promoter act: -3.5%; SMN2 splice enh: 13.1%; ELG1 repair inh: 6.4%

Results for Cc1cc(/C=N\O)c(C)n1-c1ccncc1 ?
ELG1 genotoxic: 1.7%; NPC1 prom act: -2.1%; FLuc modulator: 0.1%; Rab9 promoter act: 2.7%; SMN2 splice enh: 16.7%; ELG1 repair inh: -0.5%

Results for COc1ccc(-c2cc(C(=O)OCC(=O)N(C)C)c3ccccc3n2)cc1 ?
ELG1 genotoxic: -1.4%; NPC1 prom act: 4.3%; FLuc modulator: 9.53µM*; Rab9 promoter act: 23.2%; SMN2 splice enh: inconclusive; ELG1 repair inh: inconclusive

What do the screens show for `COc1ccc(CNC(=O)c2cc3c(-c4ccccc4F)nn(C)c3s2)cc1`?
FLuc modulator: -4.7%; SMN2 splice enh: -27.1%

What do the screens show for `N#C/C(=C\NC(=S)c1ccncc1)c1nc2ccccc2s1`?
SMN2 splice enh: 1.5%[9.22 µM]

Results for O=C(Nc1cccc(Cl)c1)Nc1ccc(Br)cc1F ?
ELG1 genotoxic: -0.9%; NPC1 prom act: 2.7%; FLuc modulator: -20.1%; Rab9 promoter act: 1.0%; SMN2 splice enh: -16.1%; ELG1 repair inh: 13.8%

Results for CCN1/C(=C/C=C/c2oc3ccc(-c4ccccc4)cc3[n+]2CC)Oc2ccc(-c3ccccc3)cc21 ?
ELG1 genotoxic: -13.4%; NPC1 prom act: -44.5%; FLuc modulator: inconclusive; Rab9 promoter act: -72.8%; ELG1 repair inh: 11.6µM*

Results for O=C(O)c1cc(-c2ccc3ccccc3c2)nc2ccc(F)cc12 ?
ELG1 genotoxic: 1.5%; NPC1 prom act: -0.1%; FLuc modulator: 2.69µM*; Rab9 promoter act: -2.6%[1.84 µM]; ELG1 repair inh: inconclusive

Results for CCc1ccc(CN(C)C(=O)c2cc(COc3cccc(C(F)(F)F)c3)on2)nc1 ?
ELG1 genotoxic: -5.0%; NPC1 prom act: 5.8%; FLuc modulator: -7.6%; Rab9 promoter act: 18.7%; ELG1 repair inh: -0.1%

Results for Cc1ccc(-n2nc(CO)c(C(=O)NCCc3ccccc3)n2)cc1C ?
FLuc modulator: -5.2%; SMN2 splice enh: 3.8%

How did CC1(C)Cc2ccccc2C(N/N=C/c2ccc([N+](=O)[O-])cc2)=N1 do in these assays?
ELG1 genotoxic: 4.5%; NPC1 prom act: -2.9%; FLuc modulator: -5.9%; Rab9 promoter act: -1.7%; SMN2 splice enh: -21.3%; ELG1 repair inh: inconclusive

Results for CCNc1nc(N)nc(Oc2ccc(C(=O)OC)cc2)n1 ?
ELG1 genotoxic: 11.6µM*; NPC1 prom act: inconclusive; FLuc modulator: 19µM*; Rab9 promoter act: 3.16µM*; SMN2 splice enh: 25.1µM*; ELG1 repair inh: inconclusive

Results for CCN(CC)C(=O)Cn1cc(C(=O)C(=O)Nc2ccc3c(c2)OCCO3)c2ccccc21 ?
ELG1 genotoxic: -1.5%; NPC1 prom act: 29.9%; FLuc modulator: 3.38µM*; Rab9 promoter act: inconclusive; ELG1 repair inh: inconclusive

How did Cc1cc(=O)c2c(O)c3c(O)cc(O)c4c5c(O)cc(O)c6c(O)c7c(=O)cc(C)c8c1c2c(c34)c(c65)c78 do in these assays?
SMN2 splice enh: -80.4%

Results for Cc1ccc(OCC(=O)N(Cc2ccc(N(C)C)cc2)CC2CCCO2)cc1C (stereo not given) ?
FLuc modulator: 4.5%; SMN2 splice enh: 2.8%

Results for C/C(=N/NS(=O)(=O)c1ccc(Cl)cc1)c1cccc(NC(=O)c2ccc(Cl)cc2Cl)c1 ?
ELG1 genotoxic: 0.1%; NPC1 prom act: -0.4%; FLuc modulator: 16.9µM*; Rab9 promoter act: 4.4%; SMN2 splice enh: 7.9%; ELG1 repair inh: -15.9%

What do the screens show for `Cn1c(CNc2ccc(Br)cc2)nc2ccccc21`?
ELG1 genotoxic: inconclusive; NPC1 prom act: 1.58µM*; FLuc modulator: 2.69µM*; Rab9 promoter act: 2.82µM*; ELG1 repair inh: inconclusive

What do the screens show for `CCc1ccccc1-n1c2c(cc(-c3nc(-c4ccc(Cl)cc4)cs3)c1=O)C(=O)CC(C)(C)C2`?
FLuc modulator: -7.8%; SMN2 splice enh: 0.6%

What do the screens show for `COc1ccc(S(=O)(=O)N2CCc3ccccc32)cc1C(=O)NCCc1ccccn1`?
ELG1 genotoxic: -6.9%; NPC1 prom act: -9.9%; FLuc modulator: -4.4%; Rab9 promoter act: 12.9%; SMN2 splice enh: -8.3%; ELG1 repair inh: 18.3µM*

Results for N/C(=N\N=C\c1ccc(O)c(O)c1)c1nonc1N ?
ELG1 genotoxic: inconclusive; NPC1 prom act: inconclusive; FLuc modulator: 15.1µM*; Rab9 promoter act: inconclusive; ELG1 repair inh: inconclusive

How did O=S(=O)(N/N=C\c1ccc2c(c1)OCO2)c1ccc(F)cc1 do in these assays?
ELG1 genotoxic: -4.6%; NPC1 prom act: -0.2%; FLuc modulator: -10.9%; Rab9 promoter act: 2.9%; ELG1 repair inh: -10.0%

What do the screens show for `CCOc1ccc(Nc2ncnc3c2nc2n3CCCCC2)cc1`?
FLuc modulator: -18.1%

How did CC(C)c1ccc(NC(=O)C2CCCN(S(=O)(=O)c3ccc(Br)s3)C2)cc1 (stereo not given) do in these assays?
FLuc modulator: 1.2%; SMN2 splice enh: -16.5%

How did CCN(CC(=O)Nc1ccccc1C(F)(F)F)C(=O)c1oc2ccc(OC)cc2c1C do in these assays?
ELG1 genotoxic: inconclusive; NPC1 prom act: 6.4%; FLuc modulator: 16.9µM*; Rab9 promoter act: -1.7%; ELG1 repair inh: inconclusive

How did Cc1ccc(-c2csc(N/N=C/c3ccco3)n2)cc1 do in these assays?
ELG1 genotoxic: 14.7%; NPC1 prom act: inconclusive; FLuc modulator: 9.53µM*; Rab9 promoter act: inconclusive; SMN2 splice enh: 26.4%; ELG1 repair inh: inconclusive

What do the screens show for `Nc1ccc2oc(-c3ccccn3)nc2c1`?
ELG1 genotoxic: inconclusive; NPC1 prom act: inconclusive; FLuc modulator: 19µM*; Rab9 promoter act: inconclusive; SMN2 splice enh: 2.82µM*; ELG1 repair inh: inconclusive
